Values without a mark were called inactive. Inconclusive results are not listed. Where a call stands in place of a potency, no number is given. The source made the active and inactive calls. Unless noted, calls come from the whole dose curve; as a rule, active = well fitted curve in the direction sought with a large enough effect in the repeat runs; inconclusive = weak or mixed curves; inactive = no such curve, though single readings can be large; an effect the other way counts as inactive or inconclusive.
How the values were obtained:
[1] = biological target: Progesterone receptor (Homo sapiens) (UniProt P06401); assay: qHTS assay to identify small molecule agonists of the progesterone receptor (PR) signaling pathway (AID 1346784; calls by dose curve; note: nearly all actives have a fitted effect of over 30% in size)
How it was run: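 Using charcoal-stripped serum (2%) to limit endogenous steroids, PR-UAS-bla HEK 293T cells received compounds for 16 hr at 37C after 6 hr plating; beta-lactamase FRET fluorescence was recorded following 2 hr substrate loading at room temperature.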

[2] = biological target: Progesterone receptor (Homo sapiens) (UniProt P06401); assay: qHTS assay to identify small molecule antagonists of the progesterone receptor (PR) signaling pathway (AID 1346795; active = well fitted inhibition curve with a large enough effect in the signal ratio in the repeat runs, not every such curve was filed as active; the % refers to the signal ratio)
How it was run: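 Inhibition of R5020-induced (1 nM final) beta-lactamase reporter signal in PR-UAS-bla HEK293T cells was scored by FRET fluorescence after overnight (16 hr) compound treatment.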

[3] = qHTS assay to identify small molecule antagonists of the progesterone receptor (PR) signaling pathway - cell viability counter screen (AID 1346798); note: series mostly up to about 92 µM; nearly all actives have a fitted effect of over 50% in size
How it was run: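 ATP content as viability readout: CellTiter-Glo luminescence, 30 min room temperature, in PR-UAS-bla HEK293T cells after 16 hr compound/R5020 treatment at 37C and 5% CO2.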

[4] = qHTS assay to identify small molecule agonists of the progesterone receptor (PR) signaling pathway - cell viability counter screen (AID 1346799; calls by dose curve; note: nearly all actives have a fitted effect of over 45% in size; note: potency is the fitted concentration of half-maximal effect)
How it was run: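 Cytotoxicity in PR-bla HEK293T cells: 16 h compound, 37C; CellTiter-Glo added post-FRET read; luminescence after 30 min RT.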

[5] = qHTS assay to identify small molecule antagonists of the TGF-beta/Smad signaling pathway - cell viability counter screen (AID 1346824); note: nearly all actives have a fitted effect of over 50% in size
How it was run: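 SBE-bla HEK 293T cells were plated overnight at 37 C, then given compounds in DMSO plus TGF-beta1 (added as 0.25 ng/mL solution) for 5 hr. After the bla read, CellTiter-Glo was added to the same wells and luminescence read after 30 min at room temperature.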

[6] = qHTS assay to identify small molecule agonists of the TGF-beta/Smad signaling pathway - cell viability counter screen (AID 1346829); note: top concentration of the series differs between compounds; nearly all actives have a fitted effect of over 45% in size
How it was run: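 SBE-bla HEK 293T cells plated overnight, compound exposure 5 hr at 37 C. Viability read in the same wells by CellTiter-Glo luminescence after 30 min at room temperature, following the beta-lactamase read.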

[7] = qHTS assay to identify small molecule agonists of the TGF-beta/Smad signaling pathway (AID 1346859; active = well fitted activation curve with a large enough effect in the signal ratio in the repeat runs, not every such curve was filed as active; the % refers to the signal ratio; note: series mostly up to about 77 µM)
How it was run: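 Stable Smad binding element-beta-lactamase HEK 293T cells; 5 hr compound exposure at 37 C under 5% CO2; 2 hr room-temperature substrate step; fluorescence excited at 405 nm, collected at 460 nm and 530 nm.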

[8] = biological target: Thyrotropin-releasing hormone receptor (Homo sapiens) (UniProt P34981); assay: qHTS assay to identify small molecule antagonists of the thyrotropin-releasing hormone receptor (TRHR) signaling pathway (AID 1346877; active = well fitted inhibition curve with a large enough effect in the repeat runs, not every such curve was filed as active; note: series mostly up to about 51 µM)
How it was run: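 Calcium signal in dye-loaded TRHR/HEK293 cells; compounds added 5 min before TRH (1 nM final); fluorescence monitored 3 min at 1 s steps.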

[9] = biological target: Thyrotropin-releasing hormone receptor (Homo sapiens) (UniProt P34981); assay: qHTS assay to identify small molecule agonists of the thyrotropin-releasing hormone receptor (TRHR) signaling pathway (AID 1346891; calls by dose curve;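 note: HEK293 cells expressing TRHR with calcium dye readout; series mostly up to about 58 µM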)
How it was run: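 In 1536-format, 1500 TRHR-Hek293 cells per well grew 18 h, took up calcium dye for 2 h at 37 °C, received compound, and were read kinetically; 15-point titrations, triplicates.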

[10] = Human pregnane X receptor (PXR) small molecule agonists, qHTS cell viability counter screen (AID 1346977); note: nearly all actives have a fitted effect of over 50% in size
How it was run: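 Readout is CellTiter-Fluor fluorescence from PXR-Luc HepG2 cells. Plated cells rested 5hr, then were treated with compounds for 24hr at 37C and 5% CO2, with reagent present during the last hour.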

Sequence of Thyrotropin-releasing hormone receptor (Homo sapiens) (P34981 whole entry, looked up): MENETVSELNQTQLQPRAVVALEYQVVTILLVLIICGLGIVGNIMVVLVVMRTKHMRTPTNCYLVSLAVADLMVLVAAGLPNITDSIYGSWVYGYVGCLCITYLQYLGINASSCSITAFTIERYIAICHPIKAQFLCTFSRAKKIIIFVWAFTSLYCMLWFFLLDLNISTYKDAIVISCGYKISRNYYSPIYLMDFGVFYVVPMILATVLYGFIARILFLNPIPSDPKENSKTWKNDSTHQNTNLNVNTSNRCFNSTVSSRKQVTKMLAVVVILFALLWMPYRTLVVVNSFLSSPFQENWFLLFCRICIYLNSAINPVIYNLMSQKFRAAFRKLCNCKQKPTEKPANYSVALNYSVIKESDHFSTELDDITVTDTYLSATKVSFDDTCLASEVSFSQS
Sequence of Progesterone receptor (Homo sapiens) (P06401 whole entry, looked up): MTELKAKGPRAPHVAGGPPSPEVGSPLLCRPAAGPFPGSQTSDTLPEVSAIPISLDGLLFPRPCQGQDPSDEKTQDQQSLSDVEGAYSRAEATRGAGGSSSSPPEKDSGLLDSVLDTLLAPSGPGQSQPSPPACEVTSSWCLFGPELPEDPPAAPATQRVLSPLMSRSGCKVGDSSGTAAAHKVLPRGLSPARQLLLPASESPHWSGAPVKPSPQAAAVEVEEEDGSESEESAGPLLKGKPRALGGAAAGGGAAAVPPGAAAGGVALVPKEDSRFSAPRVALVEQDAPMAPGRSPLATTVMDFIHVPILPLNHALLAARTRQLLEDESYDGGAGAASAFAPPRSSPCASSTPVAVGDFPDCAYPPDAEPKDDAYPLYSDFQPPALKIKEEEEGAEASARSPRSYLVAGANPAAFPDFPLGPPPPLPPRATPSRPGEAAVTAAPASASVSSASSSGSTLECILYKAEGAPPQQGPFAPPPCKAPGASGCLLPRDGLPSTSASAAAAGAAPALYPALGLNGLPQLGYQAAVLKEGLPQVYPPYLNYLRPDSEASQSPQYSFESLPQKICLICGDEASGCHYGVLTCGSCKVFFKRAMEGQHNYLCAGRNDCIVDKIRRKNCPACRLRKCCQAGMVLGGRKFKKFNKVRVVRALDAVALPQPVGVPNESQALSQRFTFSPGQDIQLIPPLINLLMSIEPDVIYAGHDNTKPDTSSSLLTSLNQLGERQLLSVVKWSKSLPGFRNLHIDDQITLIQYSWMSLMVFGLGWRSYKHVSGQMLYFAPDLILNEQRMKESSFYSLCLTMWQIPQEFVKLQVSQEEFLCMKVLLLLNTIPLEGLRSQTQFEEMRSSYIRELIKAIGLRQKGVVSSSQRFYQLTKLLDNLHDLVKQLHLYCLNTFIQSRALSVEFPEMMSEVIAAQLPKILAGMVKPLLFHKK

Structure (SMILES)	Potency [1]	Potency [2]	Potency [3]	Potency [4]	outcome [5]	outcome [6]	outcome [7]	outcome [8]	Potency [9]	Potency [10]
O=C(O)[C@@H]1CSCN1	inactive	inactive	inactive	inactive	inactive	inactive	inactive			
O=C(O)[C@@H](O)[C@H](O)[C@H](O)[C@@H](O)C(=O)O	inactive	inactive	inactive	inactive	inactive	inactive	inactive	inactive	inactive	inactive
CCCCCCCCOC(=O)CCCCCCCCC(=O)OCCCCCCCC	inactive	inactive	inactive	inactive	inactive	inactive	inactive	inactive	inactive	inactive
O=c1[nH]c(=O)n([C@H]2C[C@H](O)[C@@H](CO)O2)cc1C(F)(F)F	inactive	inactive	inactive	inactive	inactive	inactive	inactive	inactive	inactive	inactive
Oc1ccccc1C=NCc1ccccc1	inactive	inactive	inactive	inactive	inactive	inactive	inactive	inactive	inactive	inactive
COC(C)CCO (centres undefined)	inactive	inactive	inactive	inactive	inactive	inactive	inactive	inactive	inactive	inactive
CC(C)(C)c1cccc(O)c1	inactive	inactive	inactive	inactive	inactive	inactive	inactive	inactive	inactive	inactive
Oc1ccccc1F	inactive	inactive	inactive	inactive	inactive	inactive	inactive	inactive	inactive	inactive
COc1nc(C)nc(NC(=O)NS(=O)(=O)c2ccccc2OCCCl)n1	inactive	inactive	inactive	inactive	inactive	inactive	inactive	inactive	inactive	
CC(=O)N[C@@H](CC(C)C)C(=O)O	inactive	inactive	inactive	inactive	inactive	inactive	inactive	inactive	inactive	
CCN(CC)CC1CCCCN1CC(=O)N1c2ccccc2C(=O)Nc2cccnc21 (centres undefined)	inactive	inactive	inactive	inactive	inactive	inactive	inactive	inactive	inactive	inactive
CN1CCN(N)CC1	inactive	inactive	inactive	inactive	inactive	inactive	inactive	inactive	inactive	inactive
COc1cc(Cl)ccc1Cl	inactive	inactive	inactive	inactive	inactive	inactive	inactive	inactive	inactive	
Cc1ncc(CO)c(CN)c1O	inactive	inactive	inactive	inactive	inactive	inactive	inactive	inactive	inactive	
CCC1(C)NC(=O)NC1=O (centres undefined)	inactive	inactive	inactive	inactive	inactive	inactive	inactive	inactive	inactive	
CCN[C@H]1CN(CCCOC)S(=O)(=O)c2sc(S(N)(=O)=O)cc21	inactive	inactive	inactive	inactive	inactive	inactive	inactive	inactive	inactive	inactive
COc1ccccc1N1CCN(CCCNc2cc(=O)n(C)c(=O)n2C)CC1	inactive	inactive	inactive	inactive	inactive	inactive	inactive	inactive	inactive	inactive
CC(C)Nc1nc(N)nc(Cl)n1	inactive	inactive	inactive	inactive	inactive	inactive	inactive	inactive	inactive	
CCOC(=O)C1CC(=O)C(=C(O)C2CC2)C(=O)C1 (centres undefined)	inactive	inactive	inactive	inactive	inactive	inactive	inactive	inactive	inactive	inactive
CCCNC(C)C(=O)Nc1c(C)csc1C(=O)OC (centres undefined)	inactive	inactive	inactive	inactive	inactive	inactive				
Cc1cc2c(s1)Nc1ccccc1N=C2N1CCN(C)CC1	inactive	inactive	inactive	inactive	inactive	inactive	inactive	inactive	inactive	
Cc1ccc(C)c(N)c1	inactive	inactive	inactive	inactive	inactive	inactive	inactive	inactive	inactive	inactive
CCCCCCCCc1ccc(S(=O)(=O)O)cc1	inactive	inactive	inactive	19.2 µM (active)	inactive	inactive	inactive	inactive	inactive	
CCCCCCCCCC/C=C/C#N	inactive	inactive	inactive	inactive	inactive	inactive	inactive	inactive	inactive	
